Results: the supplement of paper PMC10338343
± gives the standard deviation.

test system: MILI (PIWIL2) piRISC loaded with L1MC piRNA (26 nt); assay: pre-steady-state target cleavage rate (min^-1); guide: L1MC piRNA 5'p-UAACUAAAUACUAUGCAAGCUGUAGG; MIWI and MILI are mouse PIWI proteins and EfPiwi is from a freshwater sponge; tags in brackets are library labels; higher = faster piRNA-guided slicing of the target; settings: auxiliary factor: 500 nM mouse GTSF1
Summary of the method: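 In Cleave-'n-Seq, a transcribed, DNA-blocked target RNA library (0.1 nM) was combined with 1 nM active affinity-purified piRISC bearing one synthetic guide, with or without 500 nM GTSF1 partner protein. Reactions ran in HEPES–potassium acetate buffer at 33 °C for 0–8 or 0–960 min. Uncleaved targets were sequenced and normalised to depth and to weakly complementary targets, three trials were pooled, and k3 was capped at 0.0001 min^-1. The pre-steady-state cleavage rate was obtained by fitting a burst-and-steady-state model.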

Sequence | pre-steady-state target cleavage rate
UCCUGGAUGUCGAACCAUAGAAAUUAGUUA | < 0.0001
UCCUCCUACAGCUUGCAAUCUAUUUUCAAA | 0.0216 ± 0.0095
UCCUGGAUGUCCUUGCAUUCAAUUUAGUUA | 0.00852 ± 0.0047
UCCUGGAUGUCCUUGCAUAGUAUUUACUUA | 0.0499 ± 0.013
UCCUGGAUGUCCUUGCAUAGUAUUGAGUUA | 0.0563 ± 0.019
UCCUCCUACAGCUUGCAUUCUAUUUAGAAA | 0.0122 ± 0.0056
UCCUGGAUGUGCUUGCAUUGUAUUUAGAAA | 0.0114 ± 0.0047
UCCUGGAACAGCAUGCAUAGAAUUUAGUUA | 0.0767 ± 0.018
UCCUGGAUCAGCUUGCAAUGUAUUUUCAAA | 0.00576 ± 0.0035
UCCUGGAUGAGCUUGCAUAGUUAAUAGUUA | 0.00524 ± 0.004
UCCUGGAUGAGCUUGCUAAGUAUUUAGUAA | 0.0109 ± 0.0046
UCCUGGAACUCGUUGCAUAGUAUUUUCAAA | 0.0397 ± 0.011
UCCUCCUACAGCUUGCAUAGUUAAUUCAAA | 0.0506 ± 0.016
UCCUGCUACAGCAACCAUAGUAUUUAGAAA | 0.102 ± 0.03
UCCUGGAUGUCGAUGCAAUAGUAUUUAGUUA | 0.00497 ± 0.0023
UCCUGGAUGUGCUAGCAUAGUAUAUAGUUA | 0.115 ± 0.018

Sequence | pre-steady-state target cleavage rate
UCCUGGUACAGCUUGCAUAGAUAUUAGUUA | 0.0155 ± 0.005
UCCUCCUACAGCUUGGUUAGUAUUUACAAA | 0.0445 ± 0.012
UCCUGGAACAGCUUGCAAUCUAUUUAGUUA | 0.0258 ± 0.0054
UCCUGGAUCAGCUUGCAUAGUAAAUAGUAA | 0.196 ± 0.033
UCCUGGAUGAGCUUGCAUAGUAUUUUCAAA | 0.00959 ± 0.0061
UCCUGGAUCAGCUUGCAUAGUAUAAUCAAA | 0.0782 ± 0.019
UCCUGGAUGAGCUUGCAUAGUAUUUUCUUA | 0.0122 ± 0.0069
UCCUGGAUGUGCUUGCAUAGUAUUUUGAUA | 0.0122 ± 0.0054
UCCUGGAACAGCUUGCAUAGUAAAAAGUAA | 0.076 ± 0.022
UCCUGGUACAGCUUGCAUAGAUUUUAGAAA | 0.00722 ± 0.0042
UCCUGGAAGAGCUUGCAUAGUAUUUACUUA | 0.0737 ± 0.02
UCCUGGAUCAGCUUGCAUAGUAUAAUGUAA | 0.0214 ± 0.0079
UCCUGGUACACGUUGCAUAGUAUUUUCAAA | 0.02 ± 0.011
UCCUGGAUGUCCUUGCAUAGUAUAAAGUAA | 0.0169 ± 0.0066
UCCUGGAUCAGCUUGCAUAGAAAUUAGUUA | 0.0245 ± 0.0096
UCCUGGAACAGCAUGCAUAGUAUUUUCAAA | 0.066 ± 0.018

same assay, conditions: auxiliary factor: none (no GTSF1)

Sequence | pre-steady-state target cleavage rate
UCCUGGAUGUCGAAGCAUAGUUAAAUCAAA [g10:g16:cont:t1A] | < 0.0001
UCCUGGAUGUCGAACCAUAGUAUGUUAGUUA | < 0.0001
UCCUGGAUGUCGAACGUAAGAUAUUUAGUUA | < 0.0001
UCCUGGAUGUCGAACGUUAGGUAUUUAGUUA | < 0.0001
UCCUGGAUCAGCUUGGAUAGUAUUUUCAAA | < 0.0001
UCCUGGAUGUCGAUGCAUACUAUUUUGUUA | < 0.0001
UCCUGGAUGUCGAACGUAAGUAUUUAGUAUA | < 0.0001
UCCUGGAUGUCGAACGUAUGAAUUUUGUUA | < 0.0001
